# Screening data deposited in PubChem by National Center for Advancing Translational Sciences (NCATS).
# Only some compounds are listed: those with a hit (about 11% of all), similar ones and a draw of the others.
# SW480 rereplic: induces DNA re-replication in SW480 colon adenocarcinoma cells; Potency, µM (series often up to 46.1 µM), actives largely listed as activators; SW480 DNA re-replication, Hoechst DNA content imaging, 48 h; actives 1.8% (n = 340,000); also: nearly all actives have a fitted effect of over 55% in size
#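 Quantitative HTS format with DMSO vehicle controls; 48 hr drug incubation at 37 C, then 40 min Hoechst staining and scanning imager measurement at 405 nm excitation.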
# MCF10A rereplic: DNA re-replication induction in MCF 10a cells. actives 2.9% (n = 350,000). MCF 10A DNA re-replication, Hoechst nuclear intensity, 48 h. Potency, µM (doses to about 46.1 µM), most hits filed as activators. AID 624296; also: nearly all actives have a fitted effect of over 50% in size
# Gal4-VP16 FLuc: inhibits Gal4-VP16 luciferase reporter, ROR gamma counter-screen | actives 3.5% (n = 310,000) | Drosophila S2 Gal4-VP16 UAS-luciferase, luminescence, 20 h | AID 2546 | Potency, µM (titrated, usually from 53.6 µM), hits mostly inhibitors;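 also: Gal4-VP16 expression switched on by copper sulfate through the metallothionein promoter; nearly all actives have a fitted effect of over 50% in size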
# RORgamma inh: inhibitors of mouse ROR gamma transcriptional activity; Drosophila S2 Gal4-RORgamma UAS-luciferase reporter, 20 h; P51450; actives 5.4% (n = 310,000); Potency, µM (highest dose often 53.6 µM), most hits filed as inhibitors; also: nearly all actives have a fitted effect of over 60% in size
# Target sequence (P51450 whole entry, looked up, the tested form may be a part): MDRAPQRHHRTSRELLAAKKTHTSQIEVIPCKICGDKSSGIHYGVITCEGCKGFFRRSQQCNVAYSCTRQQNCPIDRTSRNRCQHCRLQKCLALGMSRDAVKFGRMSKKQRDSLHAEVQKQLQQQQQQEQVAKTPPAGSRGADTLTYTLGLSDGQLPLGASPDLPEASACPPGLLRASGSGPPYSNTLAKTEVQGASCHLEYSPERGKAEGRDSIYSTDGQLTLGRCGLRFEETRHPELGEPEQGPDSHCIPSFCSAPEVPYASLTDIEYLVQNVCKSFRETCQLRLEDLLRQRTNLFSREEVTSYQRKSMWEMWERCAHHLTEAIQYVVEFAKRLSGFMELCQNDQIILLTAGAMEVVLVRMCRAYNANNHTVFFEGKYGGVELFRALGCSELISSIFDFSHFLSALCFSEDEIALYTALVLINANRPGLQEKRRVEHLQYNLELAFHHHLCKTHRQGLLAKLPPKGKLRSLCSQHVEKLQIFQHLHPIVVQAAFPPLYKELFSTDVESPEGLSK
#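 In this cell-based reporter format, copper sulfate (700 uM final) drives Gal4–ROR gamma fusion expression from a metallothionein promoter in Drosophila Schneider cells; compounds preincubated 1 hr, reporter read after 20 hr at ambient temperature.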
# IL-1B inflam inh: inhibitors of inflammasome signaling (IL-1 beta secretion). actives 4.7% (n = 360,000). THP-1 LPS/ATP IL-1B secretion, AlphaLISA, 16 h; stronger effect = lower value. activity change, % at 57.5 µM; in the data active = activity change below about -50%; inconclusive = mostly about -30% to -49%
#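 THP-1 cells pretreated 1 hr with compounds (up to 57.5 uM final), then stimulated with LPS (250 ng/mL final) plus ATP (1.25 mM final); secreted IL-1B measured by AlphaLISA after 16 hr, decreased signal indicating inhibition.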
# Numbers stand for hits; n = inactive; u = inconclusive; x = no result given; [ ] = another dose, or the depositor's remark. Unless noted, calls follow the shape of the dose curve; as a rule, active = well fitted curve in the direction sought with a large enough effect; inconclusive = small, poorly fitted or top-dose-only effect, or another doubt; inactive = no such curve, though single readings can be large; an effect the other way counts as inactive or inconclusive.
SMILES,SW480 rereplic,MCF10A rereplic,Gal4-VP16 FLuc,RORgamma inh,IL-1B inflam inh
Cc1ccc(C(=O)Nc2ccc(N3CCCCC3)cc2)cc1,n,n,x,x,x
Cc1ccccc1NC(=S)NCc1ccc(F)cc1,n,n,6.31µM,7.08µM,n
CCN(CC)S(=O)(=O)c1ccc(N2CCOCC2)c(NC(=O)c2cccc3ccccc23)c1,n,n,n,n,u
Cc1cccc(NC(=S)NCCO)c1C,n,n,n,n,n
Cc1cc(C)n(CC(=O)N/N=C/c2ccc([N+](=O)[O-])s2)n1,20.6µM,u,n,n,u
Nc1ccc(C#Cc2ccc3c(=O)c4ccccc4oc3c2)cc1,16µM,u,n,n,u
c1ccc(N2CCN(c3ccccc3)C2c2cccnc2)cc1,n,n,n,n,n
C/C(=N\NC(=O)c1nnn(-c2nonc2N)c1-c1ccccc1)c1ccccc1O,0.82µM,15µM,6.3µM,1.8µM,n
CCCN=Cc1c(CCC)[nH]n(-c2nc3ccccc3s2)c1=O,u,u,u,2.82µM,n
Cc1ccc(S(=O)(=O)NC(=O)C2(C)CCN2C(=O)c2cccc(F)c2)nc1 (stereo unspecified),x,x,x,x,n
CCN(CC)c1ccc(/C=N/NC(=O)Cc2cccs2)c(O)c1,u,u,0.562µM,0.178µM,n
COC(=O)Cn1c(C(=O)N(C)C)cc2c1C[C@H]1CN(C(=O)c3ccccc3)[C@@](Cc3ccc(OC)cc3)(C(=O)OC)[C@@H]21,x,x,n,n,x
CC(=O)c1cccc(NC(=S)NCCC2=CCCCC2)c1,n[9.22 µM],n,7.08µM,7.08µM,n
Cc1cccc(NC(=S)N/N=C/c2ccc([N+](=O)[O-])s2)c1,u,u,3.2µM,1.3µM,n
CCCCC(CC)C(=O)Nc1ccc(C)c(O)c1 (stereo unspecified),n,n,n,n,n
S=C1NC(C23CC4CC(CC(C4)C2)C3)=CC(c2ccc3c(c2)OCO3)N1 (stereo unspecified),n,n,u,0.708µM,n
Fc1ccc(Nc2nnc(C(F)(F)F)s2)cc1,n,n,n,n,-69
CCOC(=O)c1c(NC(C)=O)sc2c(O)c(CN3CCN(CC)CC3)ccc12,n,u,n,n,-62.7
CC(OC(=O)CN1C(=O)c2ccccc2C1=O)C(=O)N(C)c1ccccc1 (stereo unspecified),n,n,x,x,n
CCOC(=O)Cn1c(CN2CCc3ccccc3C2)nc2c1c(=O)n(C)c(=O)n2C,n,n,4µM,n,n
CCN(CC)C(=O)c1csc([C@@H]2O[C@H](CO)[C@H](O)[C@H](O)[C@H]2O)n1,x,x,x,x,n
CCC(C)NC(=O)Cn1nc(Cc2ccncc2)c2ccccc2c1=O (stereo unspecified),n,n,n,n,n
Cn1cc(Cl)c(-c2n[nH]c(=S)n2C2CCCCC2)n1,n,n,u,6.31µM,n
Cc1ccc(Cl)cc1NC(=S)N(Cc1ccco1)C(C)c1cccs1 (stereo unspecified),n,u,7.1µM,3.5µM,n
O=C(CCCN1C(=O)/C(=C\c2cccs2)SC1=S)Nc1ccc(C(=O)O)cc1,n,n,n,n,n
SMILES,SW480 rereplic,MCF10A rereplic,Gal4-VP16 FLuc,RORgamma inh,IL-1B inflam inh
CC1=C(C(=O)N(C)C)CC(CC(=O)NCCCCc2ccccc2)C(=O)N1CCC1=CCCCC1 (stereo unspecified),x,x,x,x,n
CCOc1ccccc1NC(=O)COC(=O)C1CC(=O)N(c2c(C)cccc2C)C1 (stereo unspecified),n,n,n,n,n
O=C(NCCN1CCN(c2ccccc2)CC1)c1cccn2c(=O)c3ccccc3nc12,n,n,n,n,n
O=[N+]([O-])c1ccc2c(c1)C(=NO)c1cc(Cl)c(Cl)cc1-2,n,n,x,x,n
COC(=O)c1ccccc1NC(=S)NC(=O)c1ccccc1C,u,u,u,7.94µM,n
C=CCC[C@@H](Cc1ccc(F)cc1)C(=O)OC[C@@H](NC(=O)[C@@H](CC=C)CC(=O)N[C@@H](CO)Cc1ccccc1)C(C)(C)C,n,u,x,x,u
C=CCn1c(SCC(=O)NC2CCS(=O)(=O)C2)nnc1-c1cc2c(s1)CCC(CC)C2 (stereo unspecified),n,n,n,u,u
CCOC(=O)Nc1sc(C(=O)N(CC)CC)c(C)c1C(=O)OCC,n,n,n,u,n
CS(=O)(=O)N1CCCCC1CCN1CCCCC1 (stereo unspecified),n,n,x,x,n
CC1=C[C@@H](O)CC(C)(C)[C@@H]1/C=C/C(C)=C/C=C/C(C)=C/C=C/C=C(C)/C=C/C=C(C)/C=C/C1=C(C)C[C@H](O)CC1(C)C,u,30µM,n,n,x
Cc1ccc(Nc2nnc(SCC(=O)Nc3ccccc3[N+](=O)[O-])s2)cc1,n,n,n,u,n
CCc1cc(=O)oc2cc(OCC(=O)N3CCc4ccccc43)ccc12,x,x,n,n,x
CC(OC(=O)c1ccc(NC(=O)CC#N)cc1)C(=O)NCCC1=CCCCC1 (stereo unspecified),n,n,x,x,n
Cc1ccc(C(C)C)c(OCC(O)CN(C)Cc2ccccc2)c1 (stereo unspecified),21µM,u,n,n,-85
S=c1[nH]nc(-c2ccco2)n1C1CCCCC1,n,n,u,10µM,n
N#Cc1cccc(-c2cc(-n3ccnc3)ncn2)c1,x,x,n,n,x
Cc1cccc(Cn2c(NC3CCCC3)nc3c2c(=O)[nH]c(=O)n3C)c1,x,x,x,x,n
O=c1[nH]c(/C(Cl)=C/c2cc(Cl)ccc2O)nc2cc(Cl)ccc12,n,14.6µM,n,n,-104.8
CCCCNc1c(-c2ccc(SC3CCCCC3)c(OC)c2)nc2ccc(Cl)cn12,n,u,x,x,n
CC(C)CCNC1=CC(=O)CC(c2ccccc2)C1 (stereo unspecified),18µM,u,n,u,n
CCn1cc(S(=O)(=O)Nc2ncccn2)cn1,n,n,n,n,n
CCC(=O)Nc1c(S(=O)(=O)c2ccccc2)c2nc3ccccc3nc2n1C(C)c1ccccc1 (stereo unspecified),u,21µM,n,u,u
COc1cc(OC)cc(C(=O)NNC(=O)c2ccccn2)c1,u,u,5.6µM,4.5µM,n
S=C(NCCc1ccccn1)Nc1cc(Cl)cc(Cl)c1,n,u,u,5µM,-77
Clc1ccccc1OCCn1cnc2ccccc21,n,n,n,n,n
COc1cccc(OC)c1NC(=O)c1ccc(-c2cc(Cl)ccc2Cl)o1,x,x,x,x,-58
CC1CCCC(C)N1C(=O)COC(=O)c1cccnc1Cl (stereo unspecified),n,n,x,x,n
Cc1ccc(-n2ncc3c(NNC(=O)c4cccs4)ncnc32)cc1,n,n,10µM,1.26µM,n
O=C(Nc1ccc(Cl)c(Cl)c1)N[C@@H]1CC[C@@H](CCn2cc(C3CCCCC3)nn2)O[C@@H]1CO,x,x,x,x,n
COc1nc(Nc2ccc(O)cc2)nc(OC(C(F)(F)F)C(F)(F)F)n1,n,n,n,n,u
